Results: PubChem BioAssay (Tox21)
Results filed as inconclusive are left out. A call without a number means that no potency is given here. Active and inactive are the calls of the source. Unless noted, calls come from the whole dose curve; as a rule, active = well fitted curve in the direction sought with a large enough effect in the repeat runs; inconclusive = weak or mixed curves; inactive = no such curve, though single readings can be large; an effect the other way counts as inactive or inconclusive.

Columns and labels:
[1] = qHTS assay to identify small molecule antagonists of the sonic hedgehog signaling (Shh) pathway (AID 1259369; calls by dose curve; note: nearly all actives have a fitted effect of over 45% in size; note: potency is the fitted concentration of half-maximal effect)
How it was run: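 NIH/3T3 stable Gli1-Luc clone, 2,000 cells/well, 4hr settle; cpd + conditioned medium 24hr; Luc reagent 30min RT; luminescence.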

[2] = target: Estrogen receptor beta (Homo sapiens) (UniProt Q92731); assay: qHTS assay to identify small molecule antagonists of the estrogen receptor beta (ER-beta) signaling pathway (AID 1259378; active = well fitted inhibition curve with a large enough effect in the signal ratio in the repeat runs, not every such curve was filed as active; the % refers to the signal ratio)
Estrogen receptor beta (Homo sapiens), sequence (Q92731 whole entry, looked up): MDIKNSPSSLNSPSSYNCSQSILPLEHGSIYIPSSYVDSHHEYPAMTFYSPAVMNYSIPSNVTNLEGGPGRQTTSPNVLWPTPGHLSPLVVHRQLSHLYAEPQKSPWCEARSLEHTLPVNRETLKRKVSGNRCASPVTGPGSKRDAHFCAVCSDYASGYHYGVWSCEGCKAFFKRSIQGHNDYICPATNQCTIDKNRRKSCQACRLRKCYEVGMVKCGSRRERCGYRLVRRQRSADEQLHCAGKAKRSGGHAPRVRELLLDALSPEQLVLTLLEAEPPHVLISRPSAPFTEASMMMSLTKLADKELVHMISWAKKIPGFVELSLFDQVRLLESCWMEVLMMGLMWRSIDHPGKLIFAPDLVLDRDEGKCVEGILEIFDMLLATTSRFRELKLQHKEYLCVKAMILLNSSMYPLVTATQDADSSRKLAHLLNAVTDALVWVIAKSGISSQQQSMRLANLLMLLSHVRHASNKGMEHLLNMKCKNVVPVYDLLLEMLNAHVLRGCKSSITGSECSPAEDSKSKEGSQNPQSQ
How it was run: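 ER-beta-UAS-bla HEK293T cells in 2% charcoal-stripped FBS medium treated with compound plus 1nM final 17-beta-estradiol for 16 hr at 37C. Beta-lactamase reporter read by FRET substrate fluorescence after 2 hours at room temperature.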

[3] = qHTS assay to identify small molecule agonists of the androgen receptor (AR) signaling pathway in the presence of an antagonist - cell viability counter screen (AID 1259379); note: nearly all actives have a fitted effect of over 25% in size; note: potency is the fitted concentration of half-maximal effect
How it was run: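 MDA-kb2 viability measured by CellTiter-Fluor fluorescence in the same wells as the luciferase signal; nilutamide 3.0uM final; 15-point compound titration; 16 hr at 37C.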

[4] = qHTS assay to identify small molecule agonists of the estrogen receptor beta (ER-beta) signaling pathway - cell viability counter screen (AID 1259380); note: nearly all actives have a fitted effect of over 30% in size
How it was run: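 Measured: luminescence from CellTiter-Glo after 30 min at room temperature, added to wells already read for the LiveBLAzer FRET reporter (2 hr substrate); ER-beta-UAS-bla HEK293T cells had 16 hr compound treatment at 37C, 5% CO2.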

[5] = qHTS assay to identify small molecule antagonists of the estrogen receptor beta (ER-beta) signaling pathway - cell viability counter screen (AID 1259382); note: series mostly up to about 92 µM; nearly all actives have a fitted effect of over 55% in size
How it was run: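 Readout: luminescence, CellTiter-Glo, same wells as bla assay. System: ER-beta-UAS-bla GripTite HEK293T, 2% charcoal-stripped FBS. Exposure: compounds plus 1nM 17-beta-estradiol, 16 hr, 37C.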

[6] = target: Estrogen receptor (Homo sapiens) (UniProt P03372); assay: qHTS assay to identify small molecule agonists of the estrogen receptor alpha (ER-alpha) signaling pathway in the presence of an antagonist (AID 1259383; calls by dose curve; note: top concentration of the series differs between compounds; nearly all actives have a fitted effect of over 15% in size)
Estrogen receptor (Homo sapiens), sequence (P03372 whole entry, looked up): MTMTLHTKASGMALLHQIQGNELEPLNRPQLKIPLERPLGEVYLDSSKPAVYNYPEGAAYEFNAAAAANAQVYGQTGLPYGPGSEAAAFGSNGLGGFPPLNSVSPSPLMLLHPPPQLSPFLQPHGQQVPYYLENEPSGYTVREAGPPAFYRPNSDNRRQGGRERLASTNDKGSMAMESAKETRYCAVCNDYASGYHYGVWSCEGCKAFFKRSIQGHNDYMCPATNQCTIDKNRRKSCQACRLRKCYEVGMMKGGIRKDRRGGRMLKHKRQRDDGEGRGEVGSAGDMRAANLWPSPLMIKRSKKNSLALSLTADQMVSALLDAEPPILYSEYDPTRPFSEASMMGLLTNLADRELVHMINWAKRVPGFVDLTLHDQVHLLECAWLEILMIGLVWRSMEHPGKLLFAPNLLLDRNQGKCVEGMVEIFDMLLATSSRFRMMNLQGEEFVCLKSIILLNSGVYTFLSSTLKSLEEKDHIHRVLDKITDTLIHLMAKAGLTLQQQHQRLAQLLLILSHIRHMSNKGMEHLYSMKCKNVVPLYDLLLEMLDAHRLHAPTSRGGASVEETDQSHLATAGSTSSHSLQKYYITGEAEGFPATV
How it was run: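 Quantitative HTS confirmation: compounds titrated at 15 concentrations onto estrogen-deprived VM7Luc4E2 cells carrying a four-ERE luciferase construct, with ICI-182,780 present at 10.0nM final. Signal is luminescence after 22hr exposure.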

[7] = qHTS assay to identify small molecule agonists or antagonists of the thyroid stimulating hormone receptor (TSHR) signaling pathway - wild type cell line counter screen (AID 1259384; calls by dose curve)
How it was run: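 Wild-type Hek293 cells, 800/well, 18 h at 37C, then compound with Ro20-1724 for 30 min RT. cAMP by HTRF (cAMP-d2/anti-cAMP cryptate), 1 h RT, fluorescence read. 15 concentrations, triplicates.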

[8] = target: Thyrotropin receptor (Homo sapiens) (UniProt P16473); assay: qHTS assay to identify small molecule antagonists of the thyroid stimulating hormone receptor (TSHR) signaling pathway (AID 1259385; calls by dose curve; note: nearly all actives have a fitted effect of over 20% in size)
Thyrotropin receptor (Homo sapiens), sequence (P16473 whole entry, looked up): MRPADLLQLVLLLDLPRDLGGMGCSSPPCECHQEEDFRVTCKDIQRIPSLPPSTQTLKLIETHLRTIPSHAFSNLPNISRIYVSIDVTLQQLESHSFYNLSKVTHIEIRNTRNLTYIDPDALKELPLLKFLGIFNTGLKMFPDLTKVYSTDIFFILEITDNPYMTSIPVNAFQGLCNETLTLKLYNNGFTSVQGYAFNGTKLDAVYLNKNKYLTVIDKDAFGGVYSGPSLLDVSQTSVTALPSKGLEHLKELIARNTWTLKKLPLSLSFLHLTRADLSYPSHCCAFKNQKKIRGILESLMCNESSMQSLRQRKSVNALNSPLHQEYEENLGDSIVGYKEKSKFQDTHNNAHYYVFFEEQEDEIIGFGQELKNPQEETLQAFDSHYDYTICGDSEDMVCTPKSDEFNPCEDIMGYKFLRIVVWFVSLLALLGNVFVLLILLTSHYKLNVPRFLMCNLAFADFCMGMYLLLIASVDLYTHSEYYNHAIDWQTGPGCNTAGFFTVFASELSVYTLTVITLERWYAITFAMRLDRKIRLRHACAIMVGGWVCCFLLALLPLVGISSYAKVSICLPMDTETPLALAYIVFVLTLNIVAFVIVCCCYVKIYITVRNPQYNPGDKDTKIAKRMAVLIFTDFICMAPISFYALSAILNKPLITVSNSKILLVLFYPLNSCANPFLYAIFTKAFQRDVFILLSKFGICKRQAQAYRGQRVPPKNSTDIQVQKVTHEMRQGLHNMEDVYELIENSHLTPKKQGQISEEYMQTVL
How it was run: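 TSHR-HEK293 cells (800/well) plated 18 h, then compounds with Ro20-1724 and TSH at 1.5 ng/mL final, 30 min at room temperature. cAMP quantified by HTRF (cAMP-d2/anti-cAMP-cryptate, 1 h); 15 concentrations in triplicate.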

[9] = qHTS assay to identify small molecule agonists of the estrogen receptor alpha (ER-alpha) signaling pathway in the presence of an antagonist - cell viability counter screen (AID 1259386);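 note: series mostly up to about 92 µM; cells exposed to compounds for 22 h at 37 °C before the viability read; nearly all actives have a fitted effect of over 30% in size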
How it was run: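 The test measures whether compounds kill ER-alpha reporter cells (VM7Luc4E2) under antagonist co-treatment (ICI-182,780, 10.0nM). Fluorescence from CellTiter-Fluor is read after a 22hr exposure.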

[10] = target: Progesterone receptor (Homo sapiens) (UniProt P06401); assay: qHTS assay to identify small molecule antagonists of the progesterone receptor (PR) signaling pathway (AID 1346795; active = well fitted inhibition curve with a large enough effect in the signal ratio in the repeat runs, not every such curve was filed as active; the % refers to the signal ratio; note: potency is the fitted concentration of half-maximal effect)
Progesterone receptor (Homo sapiens), sequence (P06401 whole entry, looked up): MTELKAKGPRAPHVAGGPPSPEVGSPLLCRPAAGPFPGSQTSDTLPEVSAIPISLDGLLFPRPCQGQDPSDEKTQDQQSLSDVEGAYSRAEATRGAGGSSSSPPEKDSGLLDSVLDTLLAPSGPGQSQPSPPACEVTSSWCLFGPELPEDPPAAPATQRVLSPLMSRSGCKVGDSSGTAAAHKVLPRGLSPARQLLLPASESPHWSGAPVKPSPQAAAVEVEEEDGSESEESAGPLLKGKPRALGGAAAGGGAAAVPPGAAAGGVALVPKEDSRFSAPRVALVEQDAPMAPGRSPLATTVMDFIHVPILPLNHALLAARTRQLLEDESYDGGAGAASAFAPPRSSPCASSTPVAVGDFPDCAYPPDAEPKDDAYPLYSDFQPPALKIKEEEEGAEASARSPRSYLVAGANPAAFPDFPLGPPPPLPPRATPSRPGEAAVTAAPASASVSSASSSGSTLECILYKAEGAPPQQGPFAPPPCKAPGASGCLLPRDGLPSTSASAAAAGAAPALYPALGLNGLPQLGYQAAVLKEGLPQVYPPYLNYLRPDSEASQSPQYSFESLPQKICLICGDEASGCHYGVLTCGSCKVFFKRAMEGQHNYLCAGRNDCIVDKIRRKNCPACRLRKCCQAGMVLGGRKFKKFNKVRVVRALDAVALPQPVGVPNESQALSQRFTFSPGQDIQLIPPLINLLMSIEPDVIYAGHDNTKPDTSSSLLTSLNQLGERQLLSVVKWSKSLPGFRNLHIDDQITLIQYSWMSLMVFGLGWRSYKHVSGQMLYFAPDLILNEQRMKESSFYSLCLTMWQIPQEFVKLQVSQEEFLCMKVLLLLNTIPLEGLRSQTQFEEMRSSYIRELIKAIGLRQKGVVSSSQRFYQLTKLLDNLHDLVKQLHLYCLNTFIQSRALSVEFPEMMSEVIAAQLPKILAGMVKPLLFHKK
How it was run: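 Inhibition of R5020-induced (1 nM final) beta-lactamase reporter signal in PR-UAS-bla HEK293T cells was scored by FRET fluorescence after overnight (16 hr) compound treatment.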

[11] = qHTS assay to identify small molecule antagonists of the progesterone receptor (PR) signaling pathway - cell viability counter screen (AID 1346798); note: series mostly up to about 92 µM; nearly all actives have a fitted effect of over 50% in size
How it was run: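 ATP content as viability readout: CellTiter-Glo luminescence, 30 min room temperature, in PR-UAS-bla HEK293T cells after 16 hr compound/R5020 treatment at 37C and 5% CO2.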

[12] = qHTS assay to identify small molecule agonists of the progesterone receptor (PR) signaling pathway - cell viability counter screen (AID 1346799; calls by dose curve; note: nearly all actives have a fitted effect of over 45% in size)
How it was run: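 Cytotoxicity in PR-bla HEK293T cells: 16 h compound, 37C; CellTiter-Glo added post-FRET read; luminescence after 30 min RT.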

[13] = qHTS assay to identify small molecule antagonists of the TGF-beta/Smad signaling pathway - cell viability counter screen (AID 1346824); note: nearly all actives have a fitted effect of over 50% in size
How it was run: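 SBE-bla HEK 293T cells, incubated overnight, then compound plus 0.25 ng/mL TGF-beta1 (stock added) for 5 hr at 37 C. Viability was read in the same wells by CellTiter-Glo luminescence after 30 min at room temperature.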

[14] = qHTS assay to identify small molecule agonists of the TGF-beta/Smad signaling pathway - cell viability counter screen (AID 1346829); note: top concentration of the series differs between compounds; nearly all actives have a fitted effect of over 45% in size
How it was run: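 SBE-bla HEK 293T cells plated overnight, compound exposure 5 hr at 37 C. Viability read in the same wells by CellTiter-Glo luminescence after 30 min at room temperature, following the beta-lactamase read.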

[15] = qHTS assay to identify small molecule agonists of the TGF-beta/Smad signaling pathway (AID 1346859; active = well fitted activation curve with a large enough effect in the signal ratio in the repeat runs, not every such curve was filed as active; the % refers to the signal ratio; note: potency is the fitted concentration of half-maximal effect; for activation: series mostly up to about 77 µM)
How it was run: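 Stable Smad binding element-beta-lactamase HEK 293T cells; 5 hr compound exposure at 37 C under 5% CO2; 2 hr room-temperature substrate step; fluorescence excited at 405 nm, collected at 460 nm and 530 nm.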

[16] = target: Thyrotropin-releasing hormone receptor (Homo sapiens) (UniProt P34981); assay: qHTS assay to identify small molecule antagonists of the thyrotropin-releasing hormone receptor (TRHR) signaling pathway (AID 1346877; active = well fitted inhibition curve with a large enough effect in the repeat runs, not every such curve was filed as active; note: series mostly up to about 51 µM)
Thyrotropin-releasing hormone receptor (Homo sapiens), sequence (P34981 whole entry, looked up): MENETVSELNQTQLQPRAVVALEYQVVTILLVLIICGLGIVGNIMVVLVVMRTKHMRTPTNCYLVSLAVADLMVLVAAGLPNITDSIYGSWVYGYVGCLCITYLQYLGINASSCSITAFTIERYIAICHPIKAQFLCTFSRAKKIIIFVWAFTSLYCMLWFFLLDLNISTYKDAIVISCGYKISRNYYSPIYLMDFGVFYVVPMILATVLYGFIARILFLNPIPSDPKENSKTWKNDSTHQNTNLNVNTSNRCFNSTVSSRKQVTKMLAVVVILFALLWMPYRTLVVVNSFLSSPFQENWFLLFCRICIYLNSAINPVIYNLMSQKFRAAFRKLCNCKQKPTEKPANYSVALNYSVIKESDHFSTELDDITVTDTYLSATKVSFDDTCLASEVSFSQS
How it was run: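 Overnight-plated (18 h, 37 °C) HEK293 cells expressing TRHR were dye-loaded 2 h, treated with compound, then stimulated with TRH at 1 nM final. Fluorescence intensity was captured every second for 3 min.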

[17] = target: Thyrotropin-releasing hormone receptor (Homo sapiens) (UniProt P34981); assay: qHTS assay to identify small molecule agonists of the thyrotropin-releasing hormone receptor (TRHR) signaling pathway (AID 1346891; calls by dose curve;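 note: HEK293 cells expressing TRHR with calcium dye readout; series mostly up to about 58 µM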)
How it was run: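 In 1536-format, 1500 TRHR-Hek293 cells per well grew 18 h, took up calcium dye for 2 h at 37 °C, received compound, and were read kinetically; 15-point titrations, triplicates.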

[18] = target: Estrogen receptor beta (Homo sapiens) (UniProt Q92731); assay: qHTS assay to identify small molecule agonists of the estrogen receptor beta (ER-beta) signaling pathway (AID 1259377; active = well fitted activation curve with a large enough effect in the signal ratio in the repeat runs, not every such curve was filed as active; the % refers to the signal ratio; note: potency is the fitted concentration of half-maximal effect)
How it was run: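 In HEK293T cells bearing a UAS-beta-lactamase reporter under ER-beta control, DMSO-delivered compounds were incubated for 16 hr at 37C. Activity was detected as fluorescence 2 hours after LiveBLAzer B/G FRET substrate addition.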

[19] = target: Progesterone receptor (Homo sapiens) (UniProt P06401); assay: qHTS assay to identify small molecule agonists of the progesterone receptor (PR) signaling pathway (AID 1346784; calls by dose curve; note: nearly all actives have a fitted effect of over 30% in size)
How it was run: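 Using charcoal-stripped serum (2%) to limit endogenous steroids, PR-UAS-bla HEK 293T cells received compounds for 16 hr at 37C after 6 hr plating; beta-lactamase FRET fluorescence was recorded following 2 hr substrate loading at room temperature.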

SMILES | Potency [1] | Potency [2] | Potency [3] | Potency [4] | Potency [5] | Potency [6] | outcome [7] | Potency [8] | Potency [9] | Potency [10] | Potency [11] | Potency [12] | Potency [13] | Potency [14] | Potency [15] | Potency [16] | outcome [17] | Potency [18] | Potency [19]
CCCCCC/C=C\CCCCCCCC(=O)O | inactive | inactive | inactive | inactive | inactive | inactive | inactive | inactive | inactive | inactive | inactive | inactive | inactive | inactive | inactive | inactive | inactive |  | 
O=C1C(c2[nH]c3ccc(S(=O)(=O)O)cc3c2O)=Nc2ccc(S(=O)(=O)O)cc21 | inactive | inactive |  | inactive | inactive |  |  |  |  | inactive | inactive | inactive | inactive |  | inactive | inactive | inactive | inactive | inactive
O=S(=O)(O)c1ccccc1/C=C/c1ccc(-c2ccc(/C=C/c3ccccc3S(=O)(=O)O)cc2)cc1 | inactive |  |  | inactive | inactive | inactive | inactive |  |  |  | inactive | inactive | inactive |  | 44.3 µM (active) | inactive | inactive | 39.1 µM (active) | 
O=C(c1ccc(O)c(O)c1)c1ccc(O)cc1O | 2.43 µM (active) |  | 68.5 µM (active) | inactive | inactive |  |  |  |  | 15.3 µM (active) |  |  | inactive | inactive |  |  |  | 1.37 µM (active) | 
CCCCOC(=O)CO | inactive | inactive | inactive | inactive | inactive | inactive |  |  | inactive | inactive | inactive | inactive |  | inactive | inactive | inactive | inactive |  | inactive
O=C1CCCCCCCCCCCCCCCO1 | inactive | inactive | inactive | inactive | inactive | inactive | inactive | inactive | inactive |  | inactive | inactive |  | inactive | inactive | inactive | inactive |  | 
O=C(O)[C@H](O)[C@@H](O)[C@H](O[C@@H]1O[C@H](CO)[C@H](O)[C@H](O)[C@H]1O)[C@H](O)CO | inactive | inactive | inactive | inactive | inactive | inactive | inactive | inactive | inactive |  | inactive |  | inactive | inactive | inactive | inactive | inactive |  | 
C=Cc1cccc(C)c1 | inactive | inactive | inactive | inactive | inactive | inactive | inactive | inactive | inactive | inactive | inactive | inactive | inactive | inactive | inactive |  |  |  | inactive
Cc1cc(-n2nc3ccc(Cl)cc3n2)c(O)c(C(C)(C)C)c1 | inactive |  | inactive |  | inactive |  | inactive | inactive |  | inactive |  | inactive | inactive | inactive | inactive |  |  | inactive | inactive
C=C(C)C(=O)OCCCCCCCCCC | 13.8 µM (active) |  | inactive | inactive | inactive | inactive | inactive | inactive | inactive |  |  |  | inactive | inactive | inactive | inactive | inactive | inactive | inactive
